According to PubChem BioAssay (NCATS):
Records with an inconclusive call do not appear. Entries that show only a call come without a potency. The source made the active and inactive calls. Calls come from the whole dose curve; as a rule, active = well fitted inhibition curve with a large enough effect; inconclusive = small, poorly fitted or top-dose-only effect; inactive = flat fitted curve, though single readings scatter.

experiment: qHTS to identify inhibitors of the type 1 interferon - major histocompatibility complex class I in skeletal muscle: primary screen against the NCATS LOPAC collection (AID 1347405); details: iHSKM muscle cells, IFN-b-induced MHC-I HiBiT luminescence, 24 h; series mostly up to 45.9 µM;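 note: lytic HiBiT luminescence reporting HLA-B protein level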
Excerpt: Assay Submitter (PI): Travis B. Kinder Ph.D. & James Inglese Ph.D.
Assay Development and Screening Technology Laboratory (ADST)
National Center for Advancing Translational Sciences (NCATS), Rockville, MD
National Institute of Health (NIH), Bethesda, Maryland
Idiopathic inflammatory myopathies, collectively referred to as myositis, are a group of rare autoimmune diseases characterized by skeletal muscle inflammation, weakness, and usually accompanied by systemic pathologies of the skin, lungs, or vasculature. Current immunosuppressive therapies and glucocorticoids are often not curative and are accompanied by harsh side effects, especially in children with juvenile myositis. We initiated a drug repurposing and development program to identify more targeted, less toxic therapeutics to treat myositis. Although its cause is not known, muscle from a subset of patients have an abundance of the inflammatory type 1 interferon (IFN) and a down-stream product major histocompatibility complex class I (MHC class I), which are both thought to contribute to damage and weakness. We conducted quantitative high throughput screening on 6,576 compounds (4,679 unique) through a series of cell-based assays to identify those that inhibit the IFN-stimulated expression of MHC class I in muscle precursor cells (myoblasts). The compound identification and evaluation strategy utilized a primary screen with reporter-tagged MHC class I in genome-engineered myoblasts, ATP content counter screen for viability, HLA-ABC immunofluorescence secondary screen, and HLA-B RT-qPCR tertiary screen.
The primary screen utilized CRISPR/Cas9 genome-engineering of immortalized human myoblasts, C25cl48, where a pro-luminescent reporter HiBit was fused to the C-terminus of endogenous MHC class I allele HLA-B*08:01 (HLA-B HiBit myoblasts). HiBit is an 11 amino acid fragment of NanoLuc luminescent reporter (Promega Corporation), and when complexed to the larger LgBit fragment, the reconstituted enzyme produces light in the presence of furimazine substrate (Schwinn et al., 2018). Briefly, HLA-B HiBit myoblasts were plated into 1536-well plates, treated with 4.0 ng/ml human IFN-beta and 1,280 compounds from the Library of Pharmacologically Active Compounds 1280 library (LOPAC1280, Sigma Aldrich) in a 7-point, 1:4.3 titration with a high final concentration of 46 uM. After 24 hrs of treatment, cells were assayed by Nano-Glo HiBiT Lytic Detection System (Promega) and luminescence measured by a ViewLux 1430 Ultra HTS (Perkin Elmer).
Schwinn MK, Machleidt T, Zimmerman K, Eggers CT, Dixon AS, Hurst R, Hall MP, Encell LP, Binkowski BF, Wood K V. 2018. CRISPR-Mediated Tagging of Endogenous Proteins with a Luminescent Peptide. ACS Chem Biol 13:467-474. doi:10.1021/acschembio.7b00549
PROTOCOL TABLE (as described by Inglese et al., 2007)
SEQUENCE No. (e.g., 1, 2, 3, etc.); […] (e.g., Cells, Incubation, Reagent, etc.); VALUE; DESCRIPTION
1a; Cells; 5 uL; Use a Multidrop Combi (Thermo Scientific) to seed 350 cells/well into nine Greiner 1536 well white/solid bottom, high base, TC plates in 5 ul/well of iHSKM growth medium (GM) without dexamethasone into columns 1+2. Add metal lids with gas-exchange holes
1b; Cells; 5 uL; Use a Multidrop Combi (Thermo Scientific) to seed 350 cells/well into nine Greiner 1536 well white/solid bottom, high base, TC plates in 5 ul/well of iHSKM GM without dexamethasone + 4 ng/ml IFN-b into columns 3 - 48. Add metal lids with gas-exchange holes
2; Incubate; 1 hr; Incubate at 37 C, 5% CO2, 95% RH
3; Compounds; 23 nl; Use Pin Tool (Wako) to transfer DMSO control, ruxolitinib IFN-b inhibitor control [High Concentration = 80 uM final, 16-pt, 1:2 in duplicate], and library compounds in DMSO
4; Incubate; 24 hrs; Incubate at 37 C, 5% CO2, 95% RH
5; Dispense; 2.5 ul; Use BioRAPTR FRD (Beckman Coulter) to add HiBit lytic reagent
6; Incubate; 10 min; Incubate in the dark at ambient temperature for lysis
[…]
Potency is the fitted concentration of half-maximal effect.

SMILES | Potency
CNCC(O)c1ccc(O)c(O)c1 (stereo not given) | inactive
CC[C@H]1CN2CCc3cc(OC)c(OC)cc3[C@@H]2C[C@@H]1C[C@H]1NCCc2cc(OC)c(OC)cc21 | 0.282 µM (active)
CN(C)CCC=C1c2ccccc2CCc2ccccc21 | inactive
CCCCN(CCCC)CC(O)c1cc(Cl)cc2c1-c1ccc(Cl)cc1/C2=C/c1ccc(Cl)cc1 (stereo not given) | inactive
CN(C)CCOC(C)(c1ccccc1)c1ccccn1 (stereo not given) | inactive
CC1=C(CC(=O)O)c2cc(F)ccc2/C1=C\c1ccc(S(C)(=O)=O)cc1 | inactive
CCN(CC)CCNC(=O)c1cc(Cl)c(N)cc1OC | inactive
CC(C)c1c(C(=O)Nc2ccccc2)c(-c2ccccc2)c(-c2ccc(F)cc2)n1CC[C@@H](O)C[C@@H](O)CC(=O)O | inactive
CC(C)(C)c1onc(OCP(=O)(O)O)c1CC(N)C(=O)O (stereo not given) | inactive
C[C@H]1O[C@@H](n2cc(F)c(=O)[nH]c2=O)[C@H](O)[C@@H]1O | inactive
O=C1N=C(O)CN1/N=C/c1ccc(-c2ccc([N+](=O)[O-])cc2)o1 | inactive
CC(C)NC[C@H](O)c1ccc(O)c(O)c1 | inactive
CCN(CC)C(C)CN1c2ccccc2Sc2ccccc21 (stereo not given) | inactive
CC(=O)c1ccc2c(c1)N(CCCN(C)C)c1ccccc1S2 | inactive
COCCOC(=O)C1=C(C)NC(C)=C(C(=O)OC/C=C/c2ccccc2)C1c1cccc([N+](=O)[O-])c1 (stereo not given) | 22.4 µM (active)
CCN(CC)CCNC(=O)c1c(C)[nH]c(/C=C2\C(=O)Nc3ccc(F)cc32)c1C | 10 µM (active)
CNC(=O)Oc1ccc2c(c1)[C@]1(C)CCN(C)[C@@H]1N2C | inactive
COc1ccc(Cl)cc1C(=O)NCCc1ccc(S(=O)(=O)NC(=O)NC2CCCCC2)cc1 | inactive
CNCCCC1c2ccccc2C=Cc2ccccc21 | inactive
NC(N)=NCCC[C@H](N)C(=O)O | inactive

SMILES | Potency
C[C@]12CC[C@@H]3c4ccc(O)cc4CC[C@H]3[C@@H]1CCC2=O | inactive
CC(C)(C)[C@]1(O)CCN2C[C@H]3c4ccccc4CCc4cccc(c43)[C@@H]2C1 | inactive
CN(C)CC[C@@H](c1ccc(Cl)cc1)c1ccccn1 | inactive
C[C@](N)(Cc1ccc(O)cc1)C(=O)O | inactive
CC1=C(CC(=O)O)c2cc(F)ccc2/C1=C\c1ccc(S(C)=O)cc1 (stereo not given) | inactive
C#CCN(C)Cc1ccccc1 | inactive
CC(=O)OCC(=O)[C@@]1(O)CC[C@H]2[C@@H]3CCC4=CC(=O)CC[C@]4(C)[C@H]3C(=O)C[C@@]21C | inactive
N=c1c[n+](N2CCOCC2)[n-]o1 | inactive
Cc1cc(N)c2ccccc2[n+]1CCCCCCCCCC[n+]1c(C)cc(N)c2ccccc21 | inactive
O=C1NC(=O)[C@@]2(CCOc3ccc(F)cc32)N1 | inactive
C[C@H](NC(CCc1ccccc1)C(=O)O)C(=O)N1CCC[C@H]1C(=O)O (stereo not given in full) | inactive
C[C@]12C[C@H](O)[C@H]3[C@@H](CCC4=CC(=O)CC[C@@]43C)[C@@H]1CC[C@@H]2C(=O)CO | inactive
NC(=O)c1ncn([C@@H]2O[C@H](CO)[C@@H](O)[C@H]2O)n1 | inactive
CN1CCC[C@@H]1Cc1c[nH]c2ccc(CCS(=O)(=O)c3ccccc3)cc12 | inactive
CC1=C(/C=C/C(C)=C/C=C/C(C)=C/C(=O)O)C(C)(C)CCC1 | inactive
Nc1ncnc2c1ncn2[C@@H]1O[C@H](CO)[C@@H](O)[C@H]1O | inactive
CCCCc1ncc(/C=C(\Cc2cccs2)C(=O)O)n1Cc1ccc(C(=O)O)cc1 | inactive
CC(CN1c2ccccc2Sc2ccccc21)N(C)C (stereo not given) | inactive
CCN(CC)CCOC(=O)C1(C2CCCCC2)CCCCC1 | inactive
Nc1cc(=O)[nH]c(N)n1 | inactive
